This is an account of results in PubChem BioAssay (NCI).

Test systems include DU-145 prostate; K-562 leukemia; MALME-3M melanoma; MDA-MB-231 breast; SF-268 CNS; SF-295 CNS; SF-539 CNS; UACC-257 melanoma; HCT-15 colon; HT29 colon; SNB-75 CNS; SNB-19 CNS; U251 CNS; PC-3 prostate; UACC-62 melanoma; LOX IMVI melanoma; SK-MEL-28 melanoma; SK-MEL-5 melanoma; RXF 393 renal; M14 melanoma.
Assay in all cases: NCI-60 one-dose screen, 48 h (100 = growth as untreated, 0 = no growth, -100 = all killed)
Conditions in all cases: 10 µM unless noted

Compounds without any hit were thinned out: in the full panel of roughly 83,000, 20% have a hit.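 Method: cells in 96-well plates; compound added at one concentration; 48 h incubation; percent growth measured; values under 10 scored active.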 Unmarked numbers belong to inactive results. Activity calls are given as the source filed them.

On to `CC(C)c1ccc(NC(=O)Cc2ccc(Nc3ncnc4cc(-c5cnn(CCN(C)C)c5)ccc34)cc2)cc1`, for which the growth in the experiment with DU-145 prostate was -97.5% [30 µM] (active); in the experiment on K-562 leukemia, -34.9% [30 µM] (active); in the experiment with MALME-3M melanoma, -88.7% [30 µM] (active); in the experiment on MDA-MB-231 breast, -77.8% [30 µM] (active); in the experiment on SF-268 CNS, -62.3% [30 µM] (active); in the experiment on SF-295 CNS, -61.9% [30 µM] (active). The growth in the experiment with SF-539 CNS is -88.8% [30 µM] (active); in the experiment with UACC-257 melanoma, 54.7% [30 µM]; in the experiment on HCT-15 colon, -53.1% [30 µM] (active); in the experiment with HT29 colon, -45.4% [30 µM] (active); in the experiment with SNB-75 CNS, -82.6% [30 µM] (active); with SNB-19 CNS it was -86.1% [30 µM] (active). The growth is -65.7% [30 µM] (active) with U251 CNS; -78.1% [30 µM] (active) in the experiment with PC-3 prostate; -89.1% [30 µM] (active) with UACC-62 melanoma; -65.1% [30 µM] (active) in the experiment with LOX IMVI melanoma; -82.2% [30 µM] (active) with SK-MEL-28 melanoma.

With `COc1cc(/C=C/c2nc(Nc3ccc(S(=O)(=O)Nc4cc(C)on4)cc3)c3ccccc3n2)ccc1O`, the growth in the experiment with DU-145 prostate is 92.2%; with K-562 leukemia it was 17.8%; in the experiment on MALME-3M melanoma, 62.6%; in the experiment on MDA-MB-231 breast it was 62.8%; in the experiment on SF-268 CNS, 76.1%; in the experiment on SF-295 CNS, 70.8%. Also, the growth in the experiment with SF-539 CNS was 61.9%; with UACC-257 melanoma, 83.2%; in the experiment with HCT-15 colon it was 31.8%; with HT29 colon, 85.4%; in the experiment on SNB-75 CNS, 59.7%; in the experiment on SNB-19 CNS it was 64.3%. Besides, the growth in the experiment with U251 CNS is 61.4%; in the experiment with PC-3 prostate, 80.4%; in the experiment with SK-MEL-5 melanoma, 52.6%; with UACC-62 melanoma, 46.6%; with LOX IMVI melanoma it was 59.5%; with SK-MEL-28 melanoma, 74%.

`C=C1C(=O)O[C@H]2[C@H]1CC/C(COC(=O)/C=C\C(=O)NCc1ccc(Cn3c(=O)sn(-c4ccc(OC)cc4)c3=O)cc1)=C\CC[C@@]1(C)O[C@@H]21`: the growth in the experiment with DU-145 prostate was -84% (active); in the experiment with K-562 leukemia, 0.146% (active); in the experiment on MALME-3M melanoma it was -92% (active); in the experiment with MDA-MB-231 breast, -89.6% (active); in the experiment with SF-268 CNS, -78.3% (active); in the experiment with SF-295 CNS it was 55%. For the same compound, the growth was -99.3% (active) with SF-539 CNS; -62.2% (active) with UACC-257 melanoma; -58.1% (active) with HCT-15 colon; -22.9% (active) in the experiment on HT29 colon; -57.8% (active) with SNB-75 CNS; 7.17% (active) with SNB-19 CNS. Besides, the growth was -60.3% (active) in the experiment with U251 CNS; -58% (active) in the experiment on PC-3 prostate; -99.6% (active) with UACC-62 melanoma; -88.6% (active) in the experiment on LOX IMVI melanoma; -92% (active) with SK-MEL-28 melanoma.

On to `COc1ccc(-c2nc3sccn3c2/C=C/C(=O)c2c[nH]c3ccccc23)cc1`, for which the growth in the experiment with DU-145 prostate is 57.3%; with K-562 leukemia, 78.9%; with MALME-3M melanoma, 69.8%; in the experiment with MDA-MB-231 breast, 32.7%; with SF-268 CNS it was 61.3%; with SF-295 CNS, 78.5%. Besides, the growth in the experiment with SF-539 CNS is 82.7%; in the experiment on UACC-257 melanoma, 87.2%; in the experiment on HCT-15 colon, 60.5%; with HT29 colon, 79.7%; in the experiment with SNB-75 CNS it was 39.1%; in the experiment on SNB-19 CNS, 92.2%. Moreover, the growth is 46.2% in the experiment with U251 CNS; 58.8% with SK-MEL-5 melanoma; 76.1% in the experiment on UACC-62 melanoma; 37.5% in the experiment with LOX IMVI melanoma; 76.7% in the experiment with SK-MEL-28 melanoma.

`C=C(C)[C@@H]1CC[C@@]2(C(=O)O)CC[C@]3(C)C(CCC4[C@@]5(C)CCC(OS(=O)(=O)c6ccccc6)C(C)(C)C5CC[C@]43C)C12` (stereo not given in full): the growth with DU-145 prostate was 55.4%; in the experiment with K-562 leukemia it was 46.5%; in the experiment with MDA-MB-231 breast, 67.4%; in the experiment with RXF 393 renal, 73.8%; in the experiment on SF-268 CNS, 70.6%; in the experiment with SF-295 CNS, -32.7% (active). Further, the growth in the experiment on SF-539 CNS was 52.4%; with UACC-257 melanoma, 32%; in the experiment on M14 melanoma, 60.8%; with HCT-15 colon, 39.7%; in the experiment with HT29 colon, 58.4%; in the experiment on SNB-75 CNS, 86.1%. The growth in the experiment with SNB-19 CNS is 83.6%; with U251 CNS it was 41.5%; with PC-3 prostate, 44.4%; in the experiment with SK-MEL-5 melanoma, 35.6%; in the experiment on UACC-62 melanoma it was 47.5%; in the experiment on LOX IMVI melanoma, 53.8%. For the same compound, in the experiment on SK-MEL-28 melanoma, the growth is 86%.

As for `COc1ccc(NC(=O)c2cccc(-c3cc(=O)c4c(O)c(OC)c(OC)cc4o3)c2)cc1`, the growth with DU-145 prostate is 96.9%; in the experiment with K-562 leukemia, 91.8%; with MALME-3M melanoma, 80.6%; in the experiment with RXF 393 renal, 92%; with SF-268 CNS, 54.6%; in the experiment on SF-295 CNS, 104%. In addition, the growth was 56.1% in the experiment with SF-539 CNS; 79.2% with UACC-257 melanoma; 107% in the experiment with HCT-15 colon; 87.7% with HT29 colon; -5.24% (active) in the experiment with SNB-75 CNS; 61.6% in the experiment with SNB-19 CNS. In addition, the growth is 73.2% with U251 CNS; 86.2% in the experiment on PC-3 prostate; 91.4% in the experiment on SK-MEL-5 melanoma; 81.1% in the experiment on UACC-62 melanoma; 79.7% in the experiment on LOX IMVI melanoma; 104% in the experiment with SK-MEL-28 melanoma.

As for `COc1ccc(Cn2cnc3cc(C(=O)Nc4cccc5ccccc45)ccc32)c(OC)c1`, the growth in the experiment with DU-145 prostate was -7.09% [30 µM] (active); in the experiment on K-562 leukemia, 1.36% [30 µM] (active); in the experiment with MALME-3M melanoma, 38.2% [30 µM]; in the experiment with MDA-MB-231 breast it was 4.77% [30 µM] (active); in the experiment with SF-268 CNS, 13.8% [30 µM]; in the experiment with SF-295 CNS, 7.91% [30 µM] (active). Also, the growth in the experiment on SF-539 CNS is -36.7% [30 µM] (active); with UACC-257 melanoma, 69.4% [30 µM]; in the experiment with HCT-15 colon it was 3.1% [30 µM] (active); in the experiment on HT29 colon, 8.08% [30 µM] (active); with SNB-75 CNS, 35.4% [30 µM]; in the experiment with SNB-19 CNS, 21.5% [30 µM]. The growth in the experiment with U251 CNS is 17.5% [30 µM]; with PC-3 prostate, 17.4% [30 µM]; in the experiment on UACC-62 melanoma it was 14.8% [30 µM]; in the experiment on SK-MEL-28 melanoma, 60.6% [30 µM].

Regarding `COc1cc2oc(-c3cccc(C(=O)Nc4ccc(C#N)cc4)c3)cc(=O)c2c(O)c1OC`, the growth in the experiment with DU-145 prostate was 34.2%; in the experiment with K-562 leukemia, 66.4%; in the experiment on MALME-3M melanoma it was 47.7%; in the experiment on RXF 393 renal it was 102%; with SF-268 CNS, 50%; in the experiment with SF-295 CNS, 36.8%. In addition, the growth in the experiment with SF-539 CNS was 82.4%; with UACC-257 melanoma, 88.9%; with HCT-15 colon it was 75%; in the experiment with HT29 colon, 53.9%; with SNB-75 CNS, 83.9%; with SNB-19 CNS, 44%. For the same compound, the growth in the experiment on U251 CNS was 61.3%; with PC-3 prostate it was 7.86% (active); in the experiment with SK-MEL-5 melanoma it was 70.3%; with UACC-62 melanoma, 41.5%; in the experiment with LOX IMVI melanoma, 55.7%; in the experiment on SK-MEL-28 melanoma, 32.8%.
